# The panel holds about 83,000 compounds, 20% with a hit somewhere; the sample as a whole holds those more often.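 For each line, cells grew in 96-well plates with the test compound present at a single concentration for 48 hours.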 Values without a mark were called inactive. The source made the active and inactive calls. How the source made its calls: active means growth percent below 10; inactive means the rest.
# Experiments:
# Assay in all cases: NCI-60 one-dose screen, 48 h (100 = growth as untreated, 0 = no growth, -100 = all killed)
# Settings in all cases: 10 µM unless noted
# SR leukemia = system: SR leukemia
# RPMI-8226 leukemia = system: RPMI-8226 leukemia
# OVCAR-5 ovarian = system: OVCAR-5 ovarian
# OVCAR-4 ovarian = system: OVCAR-4 ovarian
# SK-OV-3 ovarian = system: SK-OV-3 ovarian
# IGROV1 ovarian = system: IGROV1 ovarian
# OVCAR-3 ovarian = system: OVCAR-3 ovarian
# HS 578T breast = system: HS 578T breast
# NCI/ADR-RES ovarian = system: NCI/ADR-RES ovarian
# T-47D breast = system: T-47D breast
# BT-549 breast = system: BT-549 breast
# MDA-MB-435 melanoma = system: MDA-MB-435 melanoma
# SW-620 colon = system: SW-620 colon
# MCF7 breast = system: MCF7 breast
# HCC-2998 colon = system: HCC-2998 colon
# KM12 colon = system: KM12 colon
# HCT-116 colon = system: HCT-116 colon
Compound,growth (SR leukemia),growth (RPMI-8226 leukemia),growth (OVCAR-5 ovarian),growth (OVCAR-4 ovarian),growth (SK-OV-3 ovarian),growth (IGROV1 ovarian),growth (OVCAR-3 ovarian),growth (HS 578T breast),growth (NCI/ADR-RES ovarian),growth (T-47D breast),growth (BT-549 breast),growth (MDA-MB-435 melanoma),growth (SW-620 colon),growth (MCF7 breast),growth (HCC-2998 colon),growth (KM12 colon),growth (HCT-116 colon)
CN1CCN(Cc2ccc(NC(=O)c3cncc(C#Cc4cncc5[nH]ncc45)c3)cc2C(F)(F)F)CC1,-4.67% (active),1.42% (active),4.44% (active),10.2%,8.47% (active),-43.8% (active),15.8%,-35.5% (active),57.4%,31.3%,23.5%,2.84% (active),-29.1% (active),20.5%,6.34% (active),3.69% (active),–
C=CCn1c(SCC(=O)Nc2ccc(C(=O)/C=C/c3ccc(OC)cc3)cc2)nnc1-c1ccccc1,85.3%,5.8% (active),82.7%,77.4%,106%,84.9%,89.5%,100%,–,57.3%,43.8%,49%,97.7%,20%,102%,82.6%,9.87% (active)
C[C@@H](CO)[C@@H]1CC[C@]2(C(=O)N3CCN(C)CC3)CC[C@]3(C)[C@H](CC[C@@H]4[C@@]5(C)CC[C@H](O)C(C)(C)[C@@H]5CC[C@]43C)[C@@H]12,-12.4% (active),38.2%,101%,78.3%,108%,74%,87.7%,85.2%,84.5%,76.7%,75.8%,75.8%,51.5%,42.1%,105%,86%,–
Nc1c(C(=O)Nc2cccc3ncccc23)sc2nc3c(cc12)C(=O)CCC3,41.4%,59.6%,69.8%,71.1%,21.3%,59%,37.4%,5.47% (active),72.8%,49.3%,55.2%,-18.2% (active),39.1%,25.2%,75.8%,46.5%,44.1%
CCOC(=O)Cn1c(=O)c2c3ccccc3n(C)c2n2nnc(-c3ccccc3)c12,-50.7% (active),65%,74.3%,102%,117%,58.6%,100%,82.1%,85.7%,95.1%,104%,99.1%,95.7%,81.8%,67.8%,99.7%,65%
CC(=O)N/C(=C1/OC(C(O)C(O)C(O)CO)CN1C)[P+](c1ccccc1)(c1ccccc1)c1ccccc1 (configuration not stated),95.3%,99.7%,99.5%,97.2%,93.8%,101%,112%,114%,101%,103%,102%,103%,104%,92.8%,97.7%,–,100%
O=C(Cn1cc(CN2C(=O)c3ccccc3S2(=O)=O)nn1)Nc1cccc(Cl)c1,113%,104%,112%,109%,79.3%,108%,106%,107%,93.1%,97%,133%,–,102%,92.5%,93.5%,104%,98.8%
CCCCCCOC(=O)CC1=C(C)/C(=C/c2[nH]c(-c3ccc[nH]3)cc2OC)N=C1C,-44.5% (active),-52.3% (active),-9.61% (active),-29.2% (active),-34.5% (active),-8.74% (active),-93.9% (active),-27% (active),-49.4% (active),-32.8% (active),-33.9% (active),-82.4% (active),-74% (active),-24.1% (active),-47.5% (active),-51.4% (active),-79% (active)
CC(C)c1ccc(-n2c(=S)[nH]c3sc4c(c3c2=O)CCC(=O)C4)cc1,50%,15.9%,68.2%,46.5%,84.3%,63.1%,53%,32.4%,44%,11.7%,26.3%,91.8%,48.5%,85.4%,40.1%,18.6%,53.5%
C/C(C=O)=C\c1ccc2c(c1)OCO2,109%,96.7%,110%,109%,105%,116%,132%,115%,107%,117%,114%,107%,118%,102%,108%,–,–
COc1cc(C(=O)C(=O)c2cc(OC)c(O)c(OC)c2)cc(OC)c1O,103%,91.3%,97%,101%,103%,117%,103%,110%,–,98.1%,120%,103%,105%,96.5%,92.1%,107%,104%
CCCCn1sc(=O)n(Cc2ccc(CNC(=O)OCc3ccc4c(Br)cc(Br)c(O)c4n3)cc2)c1=O,5.73% (active),18.7%,52%,51.7%,34.6%,15.7%,-0.408% (active),18.6%,9.82% (active),69.9%,-16.2% (active),-35.4% (active),24.5%,12%,24.8%,2.42% (active),7.95% (active)
O=S(=O)(c1ccccc1)N1CCCN(c2nc(-c3ccccc3)nc3nc(-c4ccccc4)oc23)CC1,104%,98.1%,106%,105%,103%,100%,–,116%,104%,99.4%,107%,102%,109%,90.8%,108%,113%,89.5%
CCc1cccc(Sc2cc(C(=O)N3Cc4ccc(OCCN(C)C)cc4C3)ccc2O)c1,19.9%,29.3%,110%,53.2%,37.7%,59.8%,67.3%,95.4%,50.4%,37.2%,70.1%,–,41.9%,24.8%,75%,23.5%,49.5%
Cc1cscc(C)c1=S,72.9%,103%,67.5%,113%,98.9%,77%,–,122%,71.1%,96%,99.7%,104%,50.5%,59.4%,103%,104%,61.2%
CC1=CCC[C@@H]2C1(C)CC[C@H](C)[C@@]2(C)CC1=CC(=O)C(SC(C)(C)C)=CC1=O (some centres not stated),74%,64.7%,68%,88.5%,106%,99.4%,84.9%,85%,84.8%,-11.8% (active),80.5%,97.2%,78.9%,-61.1% (active),96.8%,93.1%,64%
C=C(C)[C@@H]1CC[C@]2(CO)CC[C@]3(C)[C@H](CC[C@@H]4[C@@]5(C)CCC(NCCc6ccc(O)cc6)C(C)(C)[C@@H]5CC[C@]43C)[C@@H]12 (some centres not stated),-46.8% (active),-53.5% (active),-72.4% (active),-89.3% (active),75.8%,-85.5% (active),-95% (active),-54.5% (active),–,-66.3% (active),33.9%,-92.4% (active),-80% (active),-77.9% (active),-90.1% (active),-84% (active),-89.9% (active)

# — PubChem BioAssay (NCI)
